Measurements from PubChem BioAssay (NCATS).
Records with an inconclusive call do not appear. Where a call stands in place of a potency, no number is given. Activity calls are given as the source filed them. Calls follow the shape of the dose curve; as a rule, active = well fitted curve in the direction sought with a large enough effect; inconclusive = small, poorly fitted or top-dose-only effect, or another doubt; inactive = no such curve, though single readings can be large; an effect the other way counts as inactive or inconclusive.

Experiments:
[1] = qHTS of pediatric cancer cell lines to identify multiple opportunities for drug repurposing: Primary screen for A673 cells (AID 1347092); also: nearly all actives have a fitted effect of over 45% in size; also: potency is read from the fitted curve at half-maximal effect
How it was run: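 Cell viability of A673 measured by CellTiter-Glo ATP luminescence after 48 hours compound exposure. Dilution series spanned 0.78 nM to 46 µM (MIPE, 11-point) or 0.59 nM to 46 µM (NPC, 8-point); bortezomib 2.3 uM positive control.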

[2] = qHTS of pediatric cancer cell lines to identify multiple opportunities for drug repurposing: Primary screen for SK-N-MC cells (AID 1347093); also: potency is read from the fitted curve at half-maximal effect
How it was run: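 Metabolically active cells were quantified by ATP-dependent luminescence (CellTiter-Glo, 15 min at room temperature) following 48 h treatment. Cells had been plated at 500-1,000 per well and settled for 5 h beforehand.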

[3] = qHTS of pediatric cancer cell lines to identify multiple opportunities for drug repurposing: Primary screen for NB1643 cells (AID 1347099); also: nearly all actives have a fitted effect of over 50% in size; also: potency is read from the fitted curve at half-maximal effect
How it was run: (§1)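 Plated cells (500-1,000 per well, growth media) were allowed to settle for 5 hours, treated with compound dilutions for 48 hours, then lysed with CellTiter-Glo for 15 min at room temperature before luminescence reading.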

[4] = qHTS of pediatric cancer cell lines to identify multiple opportunities for drug repurposing: Primary screen for OHS-50 cells (AID 1347103); also: nearly all actives have a fitted effect of over 40% in size; also: potency is read from the fitted curve at half-maximal effect
How it was run: (§2)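 Cells (500-1,000/well) rested 5 h, then received compounds for 48 h; metabolically active cells were measured by CellTiter-Glo luminescence. Final concentrations spanned up to 46 µM (MIPE, 11-point) or 0.59 nM-46 µM (NPC, 8-point) in primary screens, 11-point in follow-ups.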

[5] = qHTS of pediatric cancer cell lines to identify multiple opportunities for drug repurposing: Primary screen for MG 63 (6-TG R) cells (AID 1347105); also: nearly all actives have a fitted effect of over 50% in size
How it was run: as §1

[6] = qHTS of pediatric cancer cell lines to identify multiple opportunities for drug repurposing: Primary screen for Rh30 cells (AID 1347107); also: nearly all actives have a fitted effect of over 75% in size; also: potency is read from the fitted curve at half-maximal effect
How it was run: as §2

[7] = qHTS of pediatric cancer cell lines to identify multiple opportunities for drug repurposing: Primary screen for U-2 OS cells (AID 1347096); also: nearly all actives have a fitted effect of over 50% in size
How it was run: as §2

[8] = qHTS of pediatric cancer cell lines to identify multiple opportunities for drug repurposing: Primary screen for Rh18 cells (AID 1347102); also: nearly all actives have a fitted effect of over 65% in size
How it was run: as §2

[9] = qHTS of pediatric cancer cell lines to identify multiple opportunities for drug repurposing: Primary screen for RD cells (AID 1347104); also: nearly all actives have a fitted effect of over 55% in size; also: potency is read from the fitted curve at half-maximal effect
How it was run: as §1

[10] = qHTS of pediatric cancer cell lines to identify multiple opportunities for drug repurposing: Primary screen for control Hh wild type fibroblast cells (AID 1347106);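 also: series mostly up to about 46 µM; a drop in luminescence marks cytotoxicity and a rise apparent proliferation; nearly all actives have a fitted effect of over 55% in size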
How it was run: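 Viability after 48 h compound treatment at 37C, 500-1,000 cells/well, read as ATP luminescence with CellTiter-Glo. Primary screens used 11-point (MIPE, 0.78 nM-46 µM) or 8-point (NPC, 0.59 nM-46 µM) final concentrations; follow-up screens used 11-point dilutions.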

[11] = qHTS of pediatric cancer cell lines to identify multiple opportunities for drug repurposing: Primary screen for Rh41 cells (AID 1347108); also: nearly all actives have a fitted effect of over 70% in size; also: potency is read from the fitted curve at half-maximal effect
How it was run: as §1

[12] = qHTS of pediatric cancer cell lines to identify multiple opportunities for drug repurposing: Primary screen for BT-37 cells (AID 1347094); also: potency is read from the fitted curve at half-maximal effect
How it was run: as §1

[13] = qHTS of pediatric cancer cell lines to identify multiple opportunities for drug repurposing: Primary screen for Saos-2 cells (AID 1347097); also: nearly all actives have a fitted effect of over 40% in size; also: potency is read from the fitted curve at half-maximal effect
How it was run: as §1

[14] = qHTS of pediatric cancer cell lines to identify multiple opportunities for drug repurposing: Confirmatory screen for A673 cells (AID 1347110);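 also: cells exposed to compound for 48 h before the viability read; nearly all actives have a fitted effect of over 65% in size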
How it was run: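 Viability was read as ATP luminescence (CellTiter-Glo) after 48 h of compound exposure at 37 C in A673 cells seeded at 500-1,000/well. Titrations reached 46 uM final, with 11 points in the confirmatory screen. Concentration-response curves were fitted directly.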

[15] = qHTS of pediatric cancer cell lines to identify multiple opportunities for drug repurposing: Primary screen for NB-EBc1 cells (AID 1347095)
How it was run: as §1

[16] = qHTS of pediatric cancer cell lines to identify multiple opportunities for drug repurposing: Primary screen for LAN-5 cells (AID 1347100); also: potency is read from the fitted curve at half-maximal effect
How it was run: as §2

[17] = qHTS of pediatric cancer cell lines to identify multiple opportunities for drug repurposing: Primary screen for BT-12 cells (AID 1347101); also: nearly all actives have a fitted effect of over 25% in size; also: potency is read from the fitted curve at half-maximal effect
How it was run: as §2

[18] = qHTS of pediatric cancer cell lines to identify multiple opportunities for drug repurposing: Primary screen for SK-N-SH cells (AID 1347098); also: nearly all actives have a fitted effect of over 65% in size; also: potency is read from the fitted curve at half-maximal effect
How it was run: as §2

[19] = qHTS of pediatric cancer cell lines to identify multiple opportunities for drug repurposing: Confirmatory screen for NB1643 cells (AID 1347109); also: nearly all actives have a fitted effect of over 45% in size
How it was run: as §2

[20] = qHTS of pediatric cancer cell lines to identify multiple opportunities for drug repurposing: Confirmatory screen for SK-N-MC cells (AID 1347111);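 also: potency is read from the fitted curve at half-maximal effect; cells exposed to compound for 48 h before the readout; nearly all actives have a fitted effect of over 70% in size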
How it was run: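 Seed 500-1,000 cells/well; rest 5 h at 37 degrees C. Pin-transfer compounds, 11-point titration. Incubate 48 h. Add CellTiter-Glo, 15 min RT, read luminescence.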

Structure (SMILES) | Potency [1] | Potency [2] | Potency [3] | Potency [4] | Potency [5] | Potency [6] | Potency [7] | Potency [8] | Potency [9] | Potency [10] | Potency [11] | Potency [12] | Potency [13] | Potency [14] | Potency [15] | Potency [16] | Potency [17] | Potency [18] | Potency [19] | Potency [20]
O=c1cc(CN2CCOCC2)occ1OCCCCCSc1ccnc2cc(C(F)(F)F)ccc12 | 14.8 µM (active) | 1.32 µM (active) | inactive | 15.3 µM (active) | inactive | inactive | – | – | – | – | – | – | – | – | – | – | – | – | – | –
N#Cc1ccc(NC(=O)Nc2ccccc2Br)c2n[nH]nc12 | 23.5 µM (active) | 26.4 µM (active) | – | 21.7 µM (active) | inactive | inactive | inactive | inactive | inactive | inactive | inactive | – | – | – | – | – | – | – | – | –
CO[C@H]1C[C@@H]2CC[C@@H](C)[C@@](O)(O2)C(=O)C(=O)N2CCCC[C@@H]2C(=O)O[C@H]([C@H](C)C[C@@H]2CC[C@H](OCCO)[C@H](OC)C2)CC(=O)[C@H](C)C=C(C)[C@@H](O)[C@@H](OC)C(=O)[C@H](C)C[C@H](C)C=CC=CC=C1C | 11.8 µM (active) | – | inactive | – | inactive | inactive | – | – | – | – | 1.18 µM (active) | 10.9 µM (active) | 3.32 µM (active) | inactive | – | – | – | – | – | –
O=c1c(-c2ccc(O)cc2)coc2cc(O)ccc12 | inactive | – | inactive | – | inactive | inactive | inactive | inactive | inactive | inactive | inactive | inactive | inactive | – | inactive | inactive | inactive | – | – | –
O=C(O)C=Cc1ccc(O)c(O)c1 | 11.8 µM (active) | 2.64 µM (active) | 20.9 µM (active) | – | inactive | 23.5 µM (active) | – | inactive | 33.2 µM (active) | inactive | – | – | 23.5 µM (active) | – | – | – | – | 24.1 µM (active) | – | –
Cc1ccc(F)c(NC(=O)Nc2ccc(-c3cccc4[nH]nc(N)c34)cc2)c1 | 14.8 µM (active) | 20.9 µM (active) | – | 27.3 µM (active) | inactive | inactive | – | – | – | inactive | – | – | 18.7 µM (active) | – | – | 20.9 µM (active) | – | 24.1 µM (active) | – | –
COc1ccccc1N1CCN(CCCNc2cc(=O)n(C)c(=O)n2C)CC1 | inactive | – | inactive | inactive | – | inactive | inactive | inactive | inactive | inactive | inactive | inactive | inactive | – | inactive | inactive | inactive | – | – | –
CC(C)(C)Cn1c(N)nc2ccc(-c3[nH]c(C(C)(C)C)nc3-c3ccc(F)cc3)nc21 | 18.7 µM (active) | – | 11.8 µM (active) | – | – | 20.9 µM (active) | inactive | – | 20.9 µM (active) | inactive | 18.7 µM (active) | 24.3 µM (active) | inactive | – | inactive | inactive | 27.3 µM (active) | – | – | –
CC(=O)OC1C(C)OC(Oc2c(-c3ccc(O)cc3)oc3cc(O)cc(O)c3c2=O)C(O)C1OC(C)=O (configuration not stated) | 11.8 µM (active) | – | – | – | – | – | inactive | – | – | inactive | – | 27.3 µM (active) | – | – | – | – | – | inactive | – | –
COc1cccc2c1CCCC2CCCN1CCN(C2CCCCC2)CC1 (configuration not stated) | inactive | 18.7 µM (active) | – | 19.3 µM (active) | inactive | – | inactive | – | 26.4 µM (active) | inactive | – | – | – | – | – | 26.4 µM (active) | 24.3 µM (active) | – | – | –
CCCCCN(C)CCC(O)(P(=O)(O)O)P(=O)(O)O | inactive | – | inactive | inactive | inactive | inactive | inactive | inactive | inactive | inactive | inactive | inactive | inactive | – | inactive | inactive | inactive | inactive | – | –
Nc1ncnc2ccccc12 | 23.5 µM (active) | – | – | inactive | inactive | inactive | inactive | inactive | inactive | – | 23.5 µM (active) | inactive | inactive | – | inactive | – | inactive | – | – | –
O=C(Nc1c(Cl)cncc1Cl)c1ccc(OC(F)F)c(OCC2CC2)c1 | inactive | – | – | inactive | inactive | inactive | inactive | inactive | inactive | inactive | inactive | inactive | – | – | inactive | inactive | – | – | – | –
CC#CCn1c(N2CCC[C@@H](N)C2)nc2c1c(=O)n(Cc1nc(C)c3ccccc3n1)c(=O)n2C | 23.5 µM (active) | – | – | inactive | inactive | – | inactive | inactive | – | inactive | – | inactive | – | – | inactive | inactive | inactive | – | – | –
CC(C(=O)O)c1ccc(-c2ccccc2)c(F)c1 (configuration not stated) | 14.8 µM (active) | – | 26.4 µM (active) | – | – | – | inactive | inactive | – | – | – | – | – | – | inactive | – | – | 24.1 µM (active) | – | –
O=C(O)[C@H]1O[C@H](Oc2cc3oc(-c4ccccc4)cc(=O)c3c(O)c2O)[C@H](O)[C@@H](O)[C@H]1O | inactive | – | 0.118 µM (active) | – | inactive | – | inactive | – | inactive | inactive | – | inactive | – | – | inactive | inactive | inactive | – | – | –
CO[C@H]1C[C@@H]2CC[C@@H](C)[C@@](O)(O2)C(=O)C(=O)N2CCCC[C@@H]2C(=O)O[C@H]([C@H](C)C[C@@H]2CC[C@H](OP(C)(C)=O)[C@H](OC)C2)CC(=O)[C@H](C)C=C(C)[C@@H](O)[C@@H](OC)C(=O)[C@H](C)C[C@H](C)C=CC=CC=C1C | inactive | – | inactive | – | inactive | inactive | inactive | – | inactive | inactive | – | – | – | – | – | – | – | – | inactive | 11.7 µM (active)
